{"source": "PubChem BioAssay AID504332", "about": "(National Center for Advancing Translational Sciences (NCATS), 2011)", "note": "Hit rate of the full screen: of about 350,000 compounds, about 31,000 (8.9%) were called active. Another 15% or so got no clear call; they are omitted. The entries come from a sample that favours actives as a whole. A call without a number means that no potency is given here. Values without a mark were called inactive. Calls come from the whole dose curve; as a rule, active = well fitted inhibition curve with a large enough effect; inconclusive = small, poorly fitted or top-dose-only effect; inactive = no such curve, though single readings can be large or run the other way. Potency is the fitted concentration of half-maximal effect."}
{"biological_target": "Histone-lysine N-methyltransferase EHMT2 (Homo sapiens) (UniProt Q96KQ7)", "sequence (Q96KQ7 913-1193 limits assumed)": "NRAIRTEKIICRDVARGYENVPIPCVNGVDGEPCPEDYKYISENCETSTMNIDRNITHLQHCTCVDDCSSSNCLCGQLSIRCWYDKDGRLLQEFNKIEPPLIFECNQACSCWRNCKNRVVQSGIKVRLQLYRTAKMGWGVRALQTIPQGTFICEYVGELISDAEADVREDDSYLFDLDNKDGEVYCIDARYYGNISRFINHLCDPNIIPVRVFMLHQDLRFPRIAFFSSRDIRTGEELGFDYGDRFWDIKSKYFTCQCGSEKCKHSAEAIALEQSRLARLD", "assay": "qHTS Assay for Inhibitors of Histone Lysine Methyltransferase G9a; note: nearly all actives have a fitted effect of over 75% in size", "conditions": "G9a H3K9 monomethylation, AlphaScreen, 2 h; series mostly up to 59 µM", "procedure,_shortened": "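AlphaScreen read-out: biotin-H3K9 peptide (500 nM) methylation by 20 nM enzyme with 20 uM SAM, 2 h at room temperature after 15 min compound preincubation; anti-monomethyl H3K9 antibody plus donor/acceptor beads, 10 min dark.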"}
{"smiles": "O=C(CC1C(=O)N(c2ccccc2)C(=O)N1CCc1cccs1)Nc1ccc(F)cc1", "note": "(stereo unspecified)", "Potency": "inactive"}
{"smiles": "O=C(Nc1ccc2nc(SCCOc3ccccc3)sc2c1)c1ccco1", "Potency": "inactive"}
{"smiles": "Cc1nnc(NC(=O)CSc2nc3c([nH]c4ccccc43)c(=O)n2-c2cccc(Cl)c2)s1", "Potency": "inactive"}
{"smiles": "Cc1nnnn1/C(=C\\c1ccccc1)C(=O)OCC(=O)N1CC2(C)CC1CC(C)(C)C2", "note": "(stereo unspecified)", "Potency": "inactive"}
{"smiles": "CCOC(=O)c1c(S(=O)(=O)N2CCCC(C(=O)NCc3ccc(F)cc3)C2)c(C)n(CC)c1C", "note": "(stereo unspecified)", "Potency": "inactive"}
{"smiles": "CC(=O)c1ccc(NC(=O)CSc2nc(-c3ccccc3F)nc3c2c(=O)n(C)c(=O)n3C)cc1", "Potency": "inactive"}
{"smiles": "O=C(NCCc1c[nH]c2ccccc12)C(=O)NCC1CCCO1", "note": "(stereo unspecified)", "Potency": "inactive"}
{"smiles": "Cc1ccc2nc(SCC(=O)N3CC(C)OC(C)C3)nc(=O)n2c1", "note": "(stereo unspecified)", "Potency": "inactive"}
{"smiles": "C/C(=N\\NC(=O)c1cccnc1)c1ccc(-c2ccccc2)cc1", "Potency": "inactive"}
{"smiles": "Cc1ccc(C)c(OCCC(=O)OCC(=O)NC(=O)NCc2ccccc2)c1", "Potency": "inactive"}
{"smiles": "COC(=O)Cc1ccc(OCC(=O)NC2CCCC2)cc1", "activity, negative = inhibition": "-25.2% [at 102 µM]"}
{"smiles": "O=C(CSc1nccn1C1CCCC1)Nc1cc(C(F)(F)F)ccc1Cl", "Potency": "12.6 µM (active)"}
{"smiles": "O=C(NCCc1ccc(C(F)(F)F)cc1)c1ccc2c(c1)OCO2", "Potency": "inactive"}
{"smiles": "COc1ccc(/C=C/C(=O)Nc2ccc3c(c2)OCCO3)cc1OC", "Potency": "inactive"}
{"smiles": "CCCS(=O)(=O)Nc1cccc(-c2cn3ccsc3n2)c1", "Potency": "inactive"}
{"smiles": "COc1cc(NC(=O)N2CCOCC2)cc(OC)c1", "activity, negative = inhibition": "7.85% [at 102 µM]"}
{"smiles": "COc1ccccc1NC(=O)c1sc2nc(C)c(C(=O)Nc3ccc(Cl)cc3)c(-c3ccc(Br)cc3)c2c1N", "Potency": "inactive"}
{"smiles": "C/C(=N\\NC(=O)c1ccoc1C)c1ccccc1O", "Potency": "inactive"}
{"smiles": "O=c1c2cccnc2n(Cc2cccc(F)c2)c(=O)n1Cc1ccccc1Cl", "Potency": "inactive"}
{"smiles": "Cc1nnc(SCC(=O)NC2CCCC2)s1", "Potency": "inactive"}
{"smiles": "O=C(/C=C/c1ccco1)NC(=S)N1CCCCC1", "Potency": "70.8 µM (active)"}
{"smiles": "CCOc1ccc(N(CC)S(=O)(=O)N2CCCC(C(=O)NCc3ccc(SC)cc3)C2)cc1", "note": "(stereo unspecified)", "Potency": "inactive"}
{"smiles": "COc1ccc(C(=O)N/N=C2\\CCS(=O)(=O)c3ccc(F)cc32)cc1OC", "activity, negative = inhibition": "27.4% [at 12.7 µM]"}
{"smiles": "COc1cc2c(cc1OC)C(c1cccc([N+](=O)[O-])c1)=NCC2", "Potency": "inactive"}
{"smiles": "COC(=O)c1sccc1S(=O)(=O)N(CC(=O)Nc1ccc(C)c(F)c1)c1ccc(C)c(C)c1", "Potency": "inactive"}
{"smiles": "COC(=O)c1[nH]c2ccccc2c1NC(=O)CN1CCCc2ccccc21", "Potency": "44.7 µM (active)"}
{"smiles": "COc1cc(C(=S)N2CCOCC2)cc(OC)c1OC(=O)c1cc([N+](=O)[O-])cc([N+](=O)[O-])c1", "Potency": "31.6 µM (active)"}
{"smiles": "C=CCOc1ccc(/C=C/C(=O)OC(C)C(=O)Nc2ccc(NC(C)=O)cc2)cc1", "note": "(stereo unspecified)", "Potency": "inactive"}
{"smiles": "CC1(C)O[C@@H]2CC3C4C[C@H](F)C5=CC(=O)C=CC5(C)C4C(O)CC3(C)[C@]2(C(=O)CO)O1", "note": "(stereo partly specified)", "Potency": "inactive"}
{"smiles": "COc1ccc(-n2c(SCC(N)=O)nc3c(oc4ccccc43)c2=O)cc1", "Potency": "inactive"}
{"smiles": "C/C(=C\\C(=O)c1ccccc1)Nc1cccc(O)c1", "Potency": "50.1 µM (active)"}
{"smiles": "Cc1ccc(CNS(=O)(=O)c2ccc(C(=O)N(C)C)s2)cc1", "Potency": "inactive"}
{"smiles": "COc1ccc(C2C(=O)N(C3CCCCC3)CC(=O)N2Cc2ccccc2Cl)cc1OC", "note": "(stereo unspecified)", "Potency": "inactive"}
{"smiles": "CC1CCCN(CCOCCOc2ccccc2-c2ccccc2)C1", "note": "(stereo unspecified)", "Potency": "10 µM (active)"}
{"smiles": "CC(C)Cn1c(N)c(C(=O)NCc2cccs2)c2nc3ccccc3nc21", "Potency": "inactive"}
{"smiles": "Cc1cc(C)cc(NC(=O)Cc2csc(C)n2)c1", "Potency": "inactive"}
{"smiles": "COc1cc(C(=O)Nc2oc(-c3ccccc3)c(-c3ccccc3)c2C#N)cc(OC)c1OC", "activity, negative = inhibition": "-4.06% [at 102 µM]"}
{"smiles": "O=C(Nc1cccc2cccnc12)c1cccc(N2C(=O)CCC2=O)c1", "Potency": "inactive"}
{"smiles": "CN1CCN(C(c2cc3cc4c(cc3[nH]c2=O)OCCO4)c2nnnn2C2CCCC2)CC1", "note": "(stereo unspecified)", "Potency": "inactive"}
{"smiles": "Cc1cccc(N2CCN(C(=O)/C=C/c3ccco3)CC2)c1C", "Potency": "11.2 µM (active)"}
{"smiles": "CC(C)c1ccc(C2C(C(=O)c3ccco3)=C(O)C(=O)N2CC2CCCO2)cc1", "note": "(stereo unspecified)", "Potency": "44.7 µM (active)"}
{"smiles": "N#CCCN(C(=O)COC(=O)C1CCN(c2ccc(C(F)(F)F)cn2)CC1)c1ccc(F)cc1", "Potency": "inactive"}
{"smiles": "CC(=O)Nc1ccc(NC(=O)CSc2nnc(C3CC3)n2-c2ccccc2)cc1", "activity, negative = inhibition": "5.42% [at 2.33 µM]"}
{"smiles": "Cc1ccc(CNC(=O)C2(C(F)(F)F)C/C(=C\\Cc3ccccc3)CCCO2)o1", "note": "(stereo unspecified)", "Potency": "28.2 µM (active)"}
{"smiles": "O=C(CCCl)Nc1ccc(S(=O)(=O)NCc2ccco2)cc1", "Potency": "inactive"}
{"smiles": "O=C(O)c1ccc(NC(=O)c2ccc(COc3ccc(Cl)cc3)o2)cc1", "Potency": "inactive"}
{"smiles": "CCOC(=O)CSc1nnc(CNc2nc(-c3ccccc3)cs2)n1C", "activity, negative = inhibition": "2.05% [at 12.7 µM]"}
{"smiles": "CCc1cc2c(cc3c(=O)n(CC(=O)NCc4cccc(Cl)c4)nc(CC)n32)s1", "Potency": "inactive"}
{"smiles": "O=C(Nc1ccc(C(=O)OCc2cc(=O)n3nc(C4CC4)sc3n2)cc1)c1ccc(F)cc1", "activity, negative = inhibition": "7.88% [at 12.7 µM]"}
{"smiles": "CC(=O)c1cccc(Nc2ccc3cc(S(=O)(=O)N4CCC(C)CC4)ccc3n2)c1", "Potency": "inactive"}
{"smiles": "Cc1ccc(NS(=O)(=O)c2cccs2)cc1S(=O)(=O)N1CCCCCC1", "Potency": "inactive"}
{"smiles": "COCC1CCN(C(=O)C2CCC(=O)N(Cc3cccc(C(F)(F)F)c3)C2)CC1", "note": "(stereo unspecified)", "activity, negative = inhibition": "15.3% [at 12.7 µM]"}
{"smiles": "O=C(NCCCN1CCCCCC1)c1ccc(N2CCCC2=O)cc1", "Potency": "22.4 µM (active)"}
{"smiles": "COc1ccc(C(=O)Nc2nncs2)c(OC)c1", "Potency": "39.8 µM (active)"}
{"smiles": "COc1ccc(Cc2nc3ccc(C(=O)NCc4ccccc4Cl)cc3o2)cc1", "Potency": "inactive"}
{"smiles": "O=C1C=C(c2cc(C(F)(F)F)cc(C(F)(F)F)c2)C[C@@H](c2ccc3c(c2)OCO3)C1", "activity, negative = inhibition": "10.2% [at 0.501 µM]"}
{"smiles": "CCOC(=O)C1CCCN(C(=O)c2ccc(-n3ccc4ccccc43)s2)C1", "note": "(stereo unspecified)", "Potency": "inactive"}
{"smiles": "COc1ccc(NC(=O)C2CCCN(S(=O)(=O)c3cccc4nonc34)C2)cc1Cl", "note": "(stereo unspecified)", "Potency": "inactive"}
{"smiles": "O=C(Cn1c[n+](CC(=O)c2ccc([N+](=O)[O-])cc2)cn1)c1ccc([N+](=O)[O-])cc1", "Potency": "inactive"}
{"smiles": "O=C(NC(Cc1c[nH]c2ccccc12)C(=O)O)/C(=C/c1ccco1)NC(=O)c1ccccc1", "note": "(stereo unspecified)", "Potency": "28.2 µM (active)"}
{"smiles": "N#CC1=C(N)Oc2[nH]c(=S)[nH]c(=O)c2C12C(=O)Nc1ccccc12", "note": "(stereo unspecified)", "Potency": "35.5 µM (active)"}
{"smiles": "CCOC(=O)c1ccc(NC(=O)c2nc(SCc3ccc(F)cc3)ncc2Cl)cc1", "Potency": "inactive"}
{"smiles": "COc1ccc(Cn2c(=S)[nH]c3cc(C(=O)N4CCCCC4)ccc3c2=O)cc1", "Potency": "inactive"}
{"smiles": "CCc1ccc(/C=C2\\SC(N3CCOCC3)=NC2=O)cc1", "Potency": "50.1 µM (active)"}
{"smiles": "O=C(OCc1cc(=O)n2ccsc2n1)C1(c2ccc(Cl)cc2)CC1", "activity, negative = inhibition": "2.61% [at 12.7 µM]"}
{"smiles": "CC(C)(C)OC(=O)N/N=C/c1cn(-c2ccccc2)nc1-c1cccnc1", "Potency": "inactive"}
{"smiles": "CCOc1ccc(NC(=O)c2cc(C)nc3ccccc23)cc1", "Potency": "inactive"}
{"smiles": "Cc1ccccc1OCC(=O)Nc1c(C(=O)Nc2ccccc2F)oc2ccccc12", "Potency": "inactive"}
{"smiles": "O=C(CNc1ccccc1N1CCCC1=O)Nc1cc(Cl)ccc1-n1cncn1", "Potency": "inactive"}
{"smiles": "CN(C(=O)c1ccccn1)c1nnc(-c2ccccn2)s1", "Potency": "70.8 µM (active)"}
{"smiles": "COc1ccccc1NC(=O)CSc1nnc(C)n1CC1CCCO1", "note": "(stereo unspecified)", "Potency": "inactive"}
{"smiles": "Cc1ccc(NC(=O)CSc2nnc3[nH]c(=O)cc(C)n23)cc1Cl", "Potency": "inactive"}
{"smiles": "CCN(CC)CCCNC(=O)c1cc(-c2cccc(Cl)c2)on1", "Potency": "inactive"}
{"smiles": "O=C(c1ccc(C(F)(F)F)cc1)C1CCCN(C(=O)c2csnn2)C1", "note": "(stereo unspecified)", "Potency": "inactive"}
{"smiles": "COc1ccc(CNC(=O)[C@H](Cc2c[nH]c3ccccc23)NC(C)=O)cc1OC", "Potency": "inactive"}
{"smiles": "O=C(CN1CCCCCC1)Nc1ccc(Cl)cc1F", "Potency": "inactive"}
{"smiles": "O=C(Cc1ccc(Cl)cc1)NC(=S)Nc1ccccc1O", "Potency": "inactive"}
{"smiles": "CCCCn1c(=S)[nH]c2cc(S(=O)(=O)N3CCCCC3)ccc21", "Potency": "1.78 µM (active)"}
{"smiles": "O=C(c1cccc(Cl)c1)N1CCN(Cc2ccccc2)CC1", "activity, negative = inhibition": "10% [at 102 µM]"}
{"smiles": "COC(=O)c1ccc(/C=N/OCC(=O)Nc2cc(F)ccc2F)cc1", "activity, negative = inhibition": "16.3% [at 102 µM]"}
{"smiles": "C1=C(N2CCOCC2)/C(=C/c2nc3ccccc3[nH]2)CC1", "Potency": "20 µM (active)"}
{"smiles": "COC(=O)c1ccc(NC(=O)c2cccc3c2C(=O)N(C2CCCCC2)C3)cc1", "Potency": "inactive"}
{"smiles": "Cc1cccc(OCC(=O)Nc2ccc(NC(=O)c3ccco3)c(C)c2)c1", "activity, negative = inhibition": "0.639% [at 12.7 µM]"}
{"smiles": "CN(C(=O)COC(=O)c1ccc(Br)o1)c1c(N)n(Cc2ccccc2)c(=O)[nH]c1=O", "activity, negative = inhibition": "-30.9% [at 0.501 µM]"}
{"smiles": "COc1cccc(C(=O)NNC(=O)c2ccccc2Br)c1", "Potency": "inactive"}
{"smiles": "NC(=O)NC(=O)C(OC(=O)CCNS(=O)(=O)c1ccccc1)c1ccccc1", "note": "(stereo unspecified)", "Potency": "inactive"}
{"smiles": "COc1cccc(COC(=O)C2CCN(S(=O)(=O)c3ccc(Cl)cc3)CC2)c1OC", "Potency": "inactive"}
{"smiles": "Cc1cccc(NC(=O)c2ccc3nsnc3c2)c1C", "Potency": "inactive"}
{"smiles": "COc1ccccc1CN1CCN(Cc2cc(OC)c(OC)cc2OC)CC1", "Potency": "8.91 µM (active)"}
{"smiles": "CCCCC(=O)Nc1ccc2c(c1)OCCO2", "Potency": "inactive"}
{"smiles": "O=C(COc1ccccc1)OCc1cc(=O)n2nc(-c3cccs3)sc2n1", "Potency": "inactive"}
{"smiles": "Cc1cccc(C)c1OCC(O)CN1CCCCC1", "note": "(stereo unspecified)", "Potency": "inactive"}
{"smiles": "Cc1ccc(C)c(NC(=O)Cn2ccn(-c3ccc(F)cc3)c(=O)c2=O)c1", "Potency": "inactive"}
{"smiles": "COc1ccc(NC(=O)c2c(C)oc3c2CCCC3)cc1", "Potency": "inactive"}
{"smiles": "Clc1ccccc1-c1cc(COc2ccc3ccccc3c2)no1", "Potency": "inactive"}
{"smiles": "Cc1ccnc(SCC(N)=O)n1", "Potency": "inactive"}
